Compounds with a hit are over-represented: about 11% of the library has one in this group of screens.
PNC assembly inh – inhibitors of perinucleolar compartment assembly. PC3M PTB-GFP, PNC prevalence imaging, 16 h; hits give low values. activity change (PNC), negative = inhibition, % at 10 µM. 140,000 tested, 3.1% active. AID 2417;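 active = readout at or below -70, meaning at least 70% loss of cells showing the perinucleolar compartment, a nuclear body marking cancer cells; inconclusive = readout between -30 and a set limit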;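 note: plate controls were DMSO wells for no effect and camptothecin positive control wells for full effect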
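Compounds are pinned in duplicate onto adhered PC3M cells stably expressing GFP-tagged PTB and incubated 16 h at 37 C. Cells are then fixed, nuclei stained with Hoechst, and PNC-positive cells counted.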
HPGD inh – inhibitors of human 15-hydroxyprostaglandin dehydrogenase (HPGD) | Potency, µM, for inactives: top-dose activity change, negative = inhibition, actives largely listed as inhibitors | 150,000 tested, 4.3% active | purified HPGD, NADH fluorescence kinetic, PGE2 substrate; note: potency is the fitted concentration of half-maximal effect
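NADH formation kinetics: reaction with 30 uM PGE2 and 1 mM NAD+ (final), 20 nM enzyme, Tris-HCl pH 8 with Tween 20, after 15 min compound preincubation at room temperature. Fluorescence change, last versus first of five reads.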
ALDH1A1 inh – blocks purified human ALDH1A1 activity; P00352; 220,000 tested, 7.3% active; Purified ALDH1A1, NADH fluorescence, propionaldehyde substrate; Potency, µM (top dose mostly 75.3 µM), without a hit: at the top dose activity, negative = inhibition, hits mostly inhibitors;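 note: potency is the fitted concentration of half-maximal effect; plate controls were no enzyme wells and a reference inhibitor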
Target sequence (P00352 whole entry, looked up): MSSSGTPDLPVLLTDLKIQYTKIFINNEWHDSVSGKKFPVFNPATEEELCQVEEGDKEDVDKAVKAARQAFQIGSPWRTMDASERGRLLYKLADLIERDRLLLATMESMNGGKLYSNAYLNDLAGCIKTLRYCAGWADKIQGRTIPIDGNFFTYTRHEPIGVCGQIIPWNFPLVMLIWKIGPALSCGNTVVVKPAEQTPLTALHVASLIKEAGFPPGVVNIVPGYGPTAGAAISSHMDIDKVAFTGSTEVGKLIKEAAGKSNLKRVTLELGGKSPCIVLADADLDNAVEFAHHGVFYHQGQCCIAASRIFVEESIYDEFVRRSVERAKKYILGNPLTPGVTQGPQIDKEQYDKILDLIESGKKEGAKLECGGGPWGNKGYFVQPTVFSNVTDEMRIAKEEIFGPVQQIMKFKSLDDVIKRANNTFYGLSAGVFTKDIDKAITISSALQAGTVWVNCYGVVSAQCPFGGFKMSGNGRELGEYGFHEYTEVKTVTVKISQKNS
The depositor's hits bear a star; ? = inconclusive; . = no result given; [ ] = another dose, or the depositor's remark. Unless noted, calls come from the whole dose curve; as a rule, active = well fitted inhibition curve with a large enough effect (not every such curve was filed as active); inconclusive = small, poorly fitted or top-dose-only effect, or another doubt; inactive = no such curve, though single readings can be large or run the other way. Unless noted, % is set by controls: 0 for no effect and ±100 for the full control effect.

SMILES	PNC assembly inh	HPGD inh	ALDH1A1 inh
COc1cc2c(cc1OC)C1=NC(=O)CN1C(SCc1ccccc1C)=N2	12	?	?
N#Cc1ccc(CN2CCC3(CCNCC3)CC2)cc1	.	-3%	-6%
NS(=O)(=O)c1ccc(NC(=O)/C=C/c2ccco2)cc1	.	.	24µM*
CC(C)c1ccc(/C=C2\CC/C(=C\C=N\N(C)C)C2=O)cc1	15	-23%	0.4µM*
N[C@@H](C(=O)O)c1cc(O)ccc1Cl	.	-28%	-8%
Cc1ccc(-c2cc(C(=O)OCC(=O)Nc3cc(C)on3)c3ccccc3n2)c(C)c1	-82*	-6%	0%
COCC(=O)Nc1ccc(S(=O)(=O)Nc2cc(C)nc(C)n2)cc1	13	-3%	-3%
N#CCC1c2ccccc2CCN1C(=O)Nc1ccc(Cl)cc1 (configuration not stated)	-81*	-3%	-2%
O=C1CN2CCN(CC2)CC(=O)Nc2ccc(cc2)S(=O)(=O)c2ccc(cc2)NC(=O)CN2CCN(CC2)CC(=O)Nc2ccc(cc2)S(=O)(=O)c2ccc(cc2)N1	.	-14%	1.6µM*
CCN(CC)C(=O)n1cnc(-c2ccccc2)c1-c1ccccc1	10	-31%	2%
COc1ccc(-c2cc(C(=O)Nc3sc4c(c3C#N)CCCC4)c3ccccc3n2)cc1OC	92	-22%	-10%
O=C(NCc1ccccc1)C1=C[C@@H](C2CC2)C[C@@H](OCc2ccc(CO)cc2)O1	.	.	11µM*
Cn1cccc1Cc1nnc(SCC(=O)N2CCCCCC2)n1CCc1ccccc1	-6	-9%	25µM*
O=C(Nc1ncc2c(n1)CC(c1ccccc1)CC2=O)c1ccco1 (configuration not stated)	-12	-13%	?
Cc1ccc(S(=O)(=O)N2CCOCC2)cc1C(=O)Nc1ccc(S(=O)(=O)Nc2nccs2)cc1	.	.	-13%
O=C(/C(=N\Nc1ccc([N+](=O)[O-])cc1)Sc1nnnn1-c1ccccc1)c1ccccc1	-11	-11%	3.2µM*
COCCNC(=O)c1ccc2ccccc2n1	?	22µM*	?
COc1ccc(N/C=C(\C(C)=O)c2ccc(OC)c(OC)c2)cc1OC	.	.	5%
COc1ccc([N+](=O)[O-])cc1NC(=O)C(C)OC(=O)c1ccccn1 (configuration not stated)	.	.	5%
CCOC(=O)c1ncc2[nH]c3cccc(OC(C)C)c3c2c1C	.	-16%	-5%
O=C(CNC(=O)c1cccs1)NCC(=O)OCc1ccccc1Cl	-83*	-11%	8%
N#Cc1cn(Cc2ccncc2)c(=O)[nH]c1=O	.	.	6%
COc1ccc2nc(Nc3nc(CSc4nc5ccccc5[nH]4)cc(=O)[nH]3)nc(C)c2c1	3	-18%	-2%
COc1ccc(N=Cc2ccc(-c3ccccc3)o2)cc1	.	.	3.2µM*
Cc1cccc(C(=O)N2CCN(c3ncnc4c3cnn4-c3ccccc3)CC2)c1	-5	-4%	10µM*
SMILES	PNC assembly inh	HPGD inh	ALDH1A1 inh
CCOC(=O)CSc1nnnn1-c1cc(OC)ccc1OC	-29	-15%	-16%
CC(=O)N[C@H]1C(O[C@@H]2O[C@H](C[C@@H](O)[C@H]3O[C@@H](N4CCC(=O)NC4=O)[C@H](O)[C@@H]3O)[C@H](O)[C@H](O)[C@H]2NC(=O)/C=C/CCCCCCCCCCC(C)C)OC(CO)[C@@H](O)[C@@H]1O (some centres not stated)	.	-3%	-4%
Cc1oc(-c2cc(F)ccc2F)nc1CN1CCN(c2ncnc3ccccc23)CC1	.	.	7.9µM*
O=C(O)c1cccc(N2C(=O)/C(=C/c3ccc([N+](=O)[O-])cc3)C=C2c2ccccc2)c1	.	.	25µM*
COC(=O)C1CC1C(NC(=O)[C@@H]1CCCN1)c1ccccc1 (some centres not stated)	.	-1%	-5%
CN1CCN(c2ncnc3ccc(-c4cccnc4)cc23)CC1	.	.	17%
COC(=O)CCC(=O)NC(=S)Nc1sc(C)c(C)c1C(N)=O	-124*	-30%	?
CC(C)CN1CCN(Cc2ccc3ncccc3c2)CC1CCO (configuration not stated)	.	.	4%
CC1(C)CC2CC(C)(CN2C(=O)c2cc(-c3ccccc3O)on2)C1 (configuration not stated)	?	-26%	-11%
Cc1ccc(S(=O)(=O)NCC(c2ccco2)N2CCOCC2)cc1 (configuration not stated)	-17	1%	?
O=S(=O)(Nc1ccc2nc(-c3ccc(Br)o3)[nH]c2c1)c1ccccc1	25	-30%	-16%
CCN(CC)S(=O)(=O)c1cccc(-c2nnc(SCC#N)n2Cc2ccccc2)c1	-21	-6%	10µM*
CC1CCCN(c2ccc(C(=O)Nc3nnc(C4CC4)s3)cc2[N+](=O)[O-])C1 (configuration not stated)	?	-2%	2.8µM*
COc1ccc(CNC(=O)CSc2nnnn2-c2ccccc2)cc1	?	-10%	11µM*
CCC(C)C1NC(=O)C(CCNCS(=O)(=O)O)NC(=O)C(NC(=O)C(CCNCS(=O)(=O)O)NC(=O)C(NC(=O)C(CCNCS(=O)(=O)O)NC(=O)CCCCC(C)C)C(C)O)CCNC(=O)C(C(C)O)NC(=O)C(CCNCS(=O)(=O)O)NC(=O)C(CCNCS(=O)(=O)O)NC(=O)C(C(C)CC)NC1=O (configuration not stated)	.	-7%	6%
COc1nccc(-c2ccc(F)cc2)c1C#N	.	.	-6%
Clc1ccccc1C(Nc1cnccn1)Nc1cnccn1	.	?	-12%[13.5 µM]
COc1ccc(-c2nnn(CC(=O)NCc3ccccc3)n2)cc1OC	-119*	-12%	4%
CN(C)CC(C)(C)CN1c2ccccc2Sc2ccccc21	.	-1%	2%[13.5 µM]
Cc1c(C(=O)N2CCC(Cc3ccccc3)CC2)sc2ncnc(N3CCC(C)CC3)c12	.	.	-7%
Cc1ccc(C(C)(C)C)cc1S(=O)(=O)NC(=O)c1ccccc1	.	.	6%
Brc1ccccc1C1=Nn2c(nnc2-c2ccccc2)SC1	-7	16µM*	?
Nc1ccc(C(=O)C[C@H](N)C(=O)O)cc1O	.	-5%	-3%[13.5 µM]
O=C1[C@H]2[C@H]3[C@H](O)[C@H](O)C/C(=N/OCc4ccccc4)[C@@H]3CC[C@@H]2C(=O)N1c1cccc(Oc2ccccc2)c1	.	.	-12%[13.5 µM]
CC(Oc1ccccc1Cl)c1nnc(N)s1 (configuration not stated)	-117*	-8%	7%
SMILES	PNC assembly inh	HPGD inh	ALDH1A1 inh
Cc1ccccc1NC(=O)c1ccc(CN(c2ccccc2)S(=O)(=O)c2ccccc2)cc1	-134*	-25%	33%
CCOc1ncccc1C(=O)OCC(=O)Nc1ccc(C)c(S(=O)(=O)N(C)C)c1	.	.	-3%
Cc1ccccc1NC(=O)NC1(C(=O)N2CCOCC2)CCCCC1	.	.	3%
Cc1ccc(S(=O)(=O)c2nc(C)c3c(n2)CCC3)cc1	-28	-14%	?
COc1ccc(Cc2nnc(NC(=O)c3c(-c4ccccc4)noc3C)s2)cc1	-3	-13%	-1%
COc1cccc(NC(=O)Nc2ccc(C(C)(C)C)cc2)c1	.	.	1%
CCNc1nc(NCC)nc(N/N=C(\C)c2ccc(OC)cc2)n1	.	.	-5%
O=C(O)/C=C\C(=O)Nc1ccccn1	.	-20%	14%[13.5 µM]
CCCOc1ccc(C(=O)ON=C2CCN(C)CC2)cc1	.	.	-11%
CN1CCN(C(=O)c2c(NC(=O)c3ccco3)sc3c2CCC(C(C)(C)C)C3)CC1 (configuration not stated)	5	-19%	13µM*
CC(=O)OCCNc1cc(SCc2ccco2)c2nonc2c1[N+](=O)[O-]	13	?	?

Screens from PubChem BioAssay.
